Measured values as given in PubChem BioAssay (NCI).
The panel holds about 83,000 compounds, 20% with a hit somewhere; the sample as a whole holds those more often.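 Activity criterion: percent growth below 10, measured after cells in 96-well plates were exposed to a single compound concentration for 48 hours.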 Values without a mark were called inactive. Active and inactive are the calls of the source.

These compounds were tested on HCC-2998 colon (assay: NCI-60 one-dose screen, 48 h (100 = growth as untreated, 0 = no growth, -100 = all killed)). Settings: 10 µM.

| SMILES | growth |
| --- | --- |
| Nc1nccc(Nc2ccccc2)n1 | 114% |
| COc1cc(C2CC(c3ccc(Nc4ccnc5cc(Cl)ccc45)cc3)=NN2c2ccc(Cl)cc2)cc(OC)c1OC (centres undefined) | 55.4% |
| COc1cc(-c2cc(-c3cc4c([nH]c5ccccc54)c(-c4cc(OC)c(OC)c(OC)c4)n3)cc(-c3ccccc3)n2)cc(OC)c1OC | 72.8% |
| COc1ccc(-c2nsc3c2NC(=O)CC3c2ccc(F)cc2)cc1 (centres undefined) | 56.7% |
| ClC(Cl)(Cl)c1nc2nccnc2[nH]1 | 122% |
| COc1ccc(-c2cc(/C=C3\C(=O)Nc4ccc(Cl)cc43)[nH]n2)cc1OC | 103% |
| CCOC(=O)C1CCc2c(ccc3ccccc23)N1CCC#N (centres undefined) | 93.5% |
| CN(C)Cc1cn(-c2ncc(-c3ccc(C(F)(F)F)cc3)c(NC3CCCCCC3)n2)nn1 | 94.8% |
| O=C(CSSCC(=O)c1ccc(Cl)cc1)c1ccc(Cl)cc1 | 63.1% |
| COc1ccc2c(c1)/C(=C\c1c[nH]c3ccc(OC)cc13)C(=O)N2 | 49.4% |
| Cc1cc(N(CCCNc2ccnc3cc(Cl)ccc23)Cc2cccs2)nc(Cl)n1 | 36.8% |
| COc1ccc(-c2nc3sc(C4CC4)nn3c2/C=C2/C(=O)Nc3ccc(OC)cc32)cc1 | 104% |
| COc1cc(-c2cc(/C=C/C(=O)c3ccc4c(c3)OCO4)[nH]n2)cc(OC)c1OC | 103% |
| CC[C@H](C)C(=O)O[C@H]1CCC=C2C=C[C@H](C)C(CCC3C[C@@H](O)CC(=O)O3)[C@H]21 (some centres undefined) | 89% |
| CCOCCOCCOCCOCCOCCOCCOCCOCCOCCO (tested in a mixture with another compound) | 9.05% (active) |

What follows are compounds tested on KM12 colon in the same assay as above. Settings: 10 µM.

| SMILES | growth |
| --- | --- |
| COc1ccc(S(=O)(=O)Nc2c(/C=C\c3cc(OC)c(OC)c(OC)c3)ccc(OC)c2O)cc1 | -4.97% (active) |
| Cc1cn(C2CCCCO2)c(=O)nc1NO (centres undefined) | 102% |
| N=c1nc(N)ncn1-c1ccccc1 | 108% |
| CCCCCCCNc1nc(C=O)ncc1-c1ccc(C(F)(F)F)cc1 | 91.2% |
| C/C(N)=C(\C#N)C(=O)c1ccccc1 | 107% |
| CC1CC(=O)OC(C)C1 (centres undefined) | 110% |
| Cc1cc(=O)n2nnc3c4ccccc4ccc3n12 | 91.2% |
| COc1ccc(-c2nn(-c3cccc(NC(=O)c4cc(C(F)(F)F)cc(C(F)(F)F)c4)c3)cc2-c2ccncc2)cc1Cl | 48.8% |
| Cc1ccc(S(=O)(=O)OCCN(CCOS(=O)(=O)c2ccc(C)cc2)c2c[nH]c(=O)[nH]c2=O)cc1 | 116% |
| O=C(Nc1ccc(Cl)cc1)N1NC(c2ccc(Cl)cc2)C=C1c1ccccc1 (centres undefined) | 96.3% |
| CCn1cc(C(=O)O)c(=O)c2cnc(N3CCCC3)nc21 | 108% |
| COc1ccc(C2=Nc3c(C)nn(-c4ccccc4)c3NC(c3ccc(Oc4ccnc5cc(Cl)ccc45)c(OC)c3)C2)cc1 (centres undefined) | 85.4% |
| Cn1c(N)c(N=Nc2ccc(S(=O)(=O)Nc3nccs3)cc2)c(=O)n(C)c1=O | 104% |
| COc1cc(-c2nc(-c3nnc(-c4ccccc4Cl)o3)c3ccccn23)cc(OC)c1OC | 80.5% |
| COc1ccc(-c2nc3sc(-c4ccc(OC)cc4)c(-c4ccc(OC)cc4)n3c2/C=C/c2ccc(C(C)C)cc2)cc1 | 102% |
| N#CSCC1CC(O)(c2ccccc2)CC(c2ccc(Cl)cc2)O1 (centres undefined) | 22.3% |
| CS(=O)(=O)Nc1cccc(-c2cc(-c3ccccc3Cl)c(C#N)c(N)n2)c1 | 24.5% |
| O=C(/C=C/c1cc2ccccc2[nH]c1=O)c1ccc2c(c1)OCO2 | 92.3% |
| CC(C)(Cl)CCC1=C(Cl)C(=O)c2ccccc2C1=O | 35.7% |
| O=C1C(c2ccccc2)C2C=CC(C2)N1O (centres undefined) | 108% |

| SMILES | growth |
| --- | --- |
| CC(C)(C)NC/C(=C\c1ccccc1)C(=O)c1ccccc1 | 14% |
| NC(=O)c1ccc(-c2cccc3c(=O)nc(N4CCOCC4)oc23)cc1 | 97.6% |
| COC(=O)C1(C)Cc2cc(OC(C)=O)c(OC(C)=O)cc2N1 (centres undefined) | 85.9% |
| CC(=O)c1nc2ccccc2n1CCN1CCN(C)CC1 | 14.1% |
| Nc1nccc(Nc2ccccc2)n1 | 101% |
| COc1cc(C2CC(c3ccc(Nc4ccnc5cc(Cl)ccc45)cc3)=NN2c2ccc(Cl)cc2)cc(OC)c1OC (centres undefined) | 30.5% |
| COc1cc(-c2cc(-c3cc4c([nH]c5ccccc54)c(-c4cc(OC)c(OC)c(OC)c4)n3)cc(-c3ccccc3)n2)cc(OC)c1OC | 60% |
| COc1ccc(-c2nsc3c2NC(=O)CC3c2ccc(F)cc2)cc1 (centres undefined) | 22.2% |
| ClC(Cl)(Cl)c1nc2nccnc2[nH]1 | 106% |
| COc1ccc(-c2cc(/C=C3\C(=O)Nc4ccc(Cl)cc43)[nH]n2)cc1OC | 29.3% |
| CCOC(=O)C1CCc2c(ccc3ccccc23)N1CCC#N (centres undefined) | 94.9% |
| CN(C)Cc1cn(-c2ncc(-c3ccc(C(F)(F)F)cc3)c(NC3CCCCCC3)n2)nn1 | 86.3% |
| O=C(CSSCC(=O)c1ccc(Cl)cc1)c1ccc(Cl)cc1 | 44.8% |
| COc1ccc2c(c1)/C(=C\c1c[nH]c3ccc(OC)cc13)C(=O)N2 | 10.1% |
| Cc1cc(N(CCCNc2ccnc3cc(Cl)ccc23)Cc2cccs2)nc(Cl)n1 | 39.1% |
| COc1ccc(-c2nc3sc(C4CC4)nn3c2/C=C2/C(=O)Nc3ccc(OC)cc32)cc1 | 77.8% |
| COc1cc(-c2cc(/C=C/C(=O)c3ccc4c(c3)OCO4)[nH]n2)cc(OC)c1OC | 18% |
| CC[C@H](C)C(=O)O[C@H]1CCC=C2C=C[C@H](C)C(CCC3C[C@@H](O)CC(=O)O3)[C@H]21 (some centres undefined) | 103% |
| CCOCCOCCOCCOCCOCCOCCOCCOCCOCCO (tested in a mixture with another compound) | -18.3% (active) |
